Source: PubChem (Buhrlage Lab, Dana-Farber Cancer Institute and Novartis Institutes for BioMedical Research (Cambridge, Mass))
In the library only some 12% were active in any assay of this set; here they are far more common.
USP8 block: human USP8 deubiquitinase inhibition | P40818 | purified USP8, Ub-rhodamine cleavage fluorescence, 30 min | inhibition, % at 20 µM | hit rate 4.2% among 47,000 | AID 1645853
USP7 inh: human USP7 deubiquitinase inhibition | inhibition, % at 20 µM | hit rate 0.3% among 47,000 | purified USP7, Ub-rhodamine cleavage fluorescence
UCHL1 inh: blocks human UCHL1 ubiquitin-rhodamine cleavage; inhibition, % at 20 µM; P09936; AID 1645859; hit rate 0.2% among 47,000; purified UCHL1, Ub-rhodamine cleavage fluorescence
Target sequence (P09936 whole entry, looked up): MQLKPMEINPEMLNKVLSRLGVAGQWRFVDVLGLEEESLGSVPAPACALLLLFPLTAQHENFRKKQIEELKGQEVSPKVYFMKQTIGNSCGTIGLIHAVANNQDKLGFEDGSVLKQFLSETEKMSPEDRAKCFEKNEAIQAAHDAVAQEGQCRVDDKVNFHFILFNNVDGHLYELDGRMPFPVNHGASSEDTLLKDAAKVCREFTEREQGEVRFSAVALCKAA
USP17 block: inhibitors of human USP17 deubiquitinase. purified USP17, Ub-rhodamine cleavage fluorescence, 3 h. inhibition, % at 50 µM. hit rate 6.5% among 47,000. AID 1645855
USP10 block: human USP10 deubiquitinase inhibition | hit rate 1.1% among 47,000 | inhibition, % at 20 µM | purified USP10, Ub-rhodamine fluorescence, 60 min | Q14694
USP30 block: blocks human USP30 ubiquitin-rhodamine cleavage | Q70CQ3 | inhibition, % at 25 µM | hit rate 5.3% among 47,000 | purified USP30, Ub-rhodamine cleavage fluorescence | AID 1645860
Each line names hits and unclear results; the compound was inactive in the other large screens. Cut-off read from the data, not from the text of the source: active = inhibition above about 30%; inactive = the rest.

Cc1cc(C)cc(NC(=O)NCC(O)COc2ccc([N+](=O)[O-])cc2)c1 (centres undefined)	USP17 block 32
CC(C)(C)c1noc(-c2ccc(-n3cnc(C(=O)N4CCCC4)c3)nc2)n1	none
O=C(COC(=O)c1n[nH]c2ccccc12)Nc1ccc(N2CCCCC2)cc1	USP17 block 59.2, USP30 block 38.5
Cc1ccsc1C1CCCCCN1S(=O)(=O)c1cc(F)ccc1F (centres undefined)	none
O=C(Cn1cc(-c2nc(C3CC3)no2)ccc1=O)Nc1ccc(F)cc1	none
O=C(Cc1ccc(F)cc1)N1CCC(Cc2nc(-c3cnccn3)no2)CC1	none
O=S(=O)(NCCc1nc(-c2ccc(Cl)cc2)no1)c1ccc(F)cc1	USP30 block 39
C/C=C/C=C/[C@@H]1Cc2cc(O)cc(O)c2O1	USP8 block 74, UCHL1 inh 61, USP17 block 97, USP10 block 33, USP30 block 82
CC(=O)c1ccccc1NC(=O)Cc1ccc(-c2ccccc2)cc1	none
O=C(Cn1c(COc2ccccc2)nc2ccccc21)Nc1ccc(N2CCOCC2)cc1	USP8 block 34
CCc1ccccc1NC(=O)CN1C(=O)C2CCCC2=Nc2ccccc21 (centres undefined)	USP8 block 34, USP10 block 34
CNC(=O)c1cnc2n1CC(c1cccc(C(F)(F)F)c1)CC2 (centres undefined)	none
CCc1ccccc1NC(=O)N1CCCC(CN2CCc3ccccc3C2)C1 (centres undefined)	none
Cc1ccc(NCc2cc3c(-c4ccc(F)cc4)nn(-c4ccccc4)c3[nH]c2=O)cc1C	USP8 block 77.2
O=C(CSc1ccc2nnc(CCNS(=O)(=O)c3ccccc3)n2n1)N1CCCc2ccccc21	none
CC(=O)c1cccc(NC(=O)CNC(=O)c2cc3ccccc3o2)c1	none
O=C(NCCNc1ncnc2sc3c(c12)CCCC3)c1ccco1	none
O=c1cc(-c2cncc(Br)c2)nc(-c2ccccc2)[nH]1	USP8 block 34.1, USP30 block 30.1 (no result: USP17 block)
Cc1nn(-c2ccc(Cl)cc2)c2[nH]c(=O)c(CNCCc3ccccc3)cc12	USP8 block 78
COc1ccc(Cn2nnc(C(=O)N3CCSCC3)c2-n2cccc2)cc1	USP17 block 33.4
O=C(Nc1ccc(-c2cn3ccsc3n2)cc1)c1ccccc1Br	USP30 block 37
CCN1CCN(c2nnc(-c3nnc(C)o3)c3ccccc23)CC1	none
CCCc1c(C)nc2ncnn2c1Sc1ccccc1NC(=O)c1cccc(OC)c1	none
O=C(c1cnccn1)N1CCCC(c2ncc(Cc3ccc(F)cc3)o2)C1 (centres undefined)	none
Fc1ccc(-c2nc(-c3cnccn3)no2)c(Cl)c1	USP30 block 35.8
Cc1ccc(NC(=O)Cn2c(=O)n(CC(=O)NCCc3ccccc3)c(=O)c3sccc32)cc1C	USP8 block 50, USP10 block 40, USP30 block 47
Cc1cc(NC(=O)CN2CCCN(S(=O)(=O)c3ccc(F)cc3)CC2)ccc1Br	USP17 block 35, USP30 block 38
CCOC(=O)c1cc2c(ccn2C)n1CC(=O)N(C1CCCCC1)C1CCCCC1	none
COc1cc(OC)c(NC(=O)Cn2c(=O)n(Cc3ccccc3Cl)c(=O)c3cc(OC)c(OC)cc32)cc1Cl	USP10 block 36, USP30 block 60
Cc1ccc2[nH]c3c(=O)n(CCN4CCCC4)cnc3c2c1	none
Clc1ccccc1Cn1c(C2CCCO2)nc2ccccc21 (centres undefined)	USP30 block 31
COc1ccc(N2CCN(C(=O)c3csc4c3CCC(C(C)(C)C)C4)CC2)cc1 (centres undefined)	USP8 block 70
O=C(Nc1nc2c(s1)CN(C(=O)c1cc(-c3ccco3)on1)CC2)C1CC1	USP17 block 35
CC(=O)C1=C(O)[C@]2(O)C(=O)c3c(c(C)c4ccc(C)c(O)c4c3O)C[C@H]2[C@@H](N)C1=O	USP7 inh 58, UCHL1 inh 66, USP17 block 60
Cc1cc(=O)oc2cc(NC(=O)c3ccccc3C(=O)O)ccc12	none (no result: USP7 inh, USP30 block)
COc1ccc(OC)c(NC(=O)CN2c3ccccc3S(=O)(=O)c3ccccc32)c1	none
Cc1ccc(S(=O)(=O)Nc2ccccc2CCc2nc3ccccc3[nH]2)cc1	none
Cc1nc2ccc(C(=O)Nc3cc(Cl)cc4cccnc34)cc2nc1C	USP8 block 87, USP17 block 63
Cc1nc2ccc(NC(=O)COc3ccccc3[N+](=O)[O-])cc2s1	USP8 block 44, USP30 block 57 (no result: USP17 block)
COc1cccc(-c2cc3n(C)c(C)c(CCC(=O)NCc4ccco4)c(=O)n3n2)c1	USP8 block 53.4
COc1ccc(C(=O)Nc2ccc(S(=O)(=O)N3CCCCC3)cc2)cc1	none
